Paper PMC4552634, “A New Set of Chemical Starting Points with Plasmodium falciparum Transmission-Blocking Potential for Antimalarial Drug Discovery” (PLoS ONE, 2015)
The campaign covered roughly 13,000 compounds. About 3,200 (25%) showed an effect of 50% or more. Some of the results follow.

The compounds below were run on P. falciparum stage V gametocytes. Settings: 48 h, 5 µM; inhibitor.
Design: BacTiter-Glo ATP luminescence viability of purified stage V gametocytes in 384-well plates, per cent inhibition versus DMSO

Q: For `Cc1nc(N)nc(N)c1-c1ccc(Br)c(Br)c1` [TCMDC-137372], which “% Inhibition” value is on record?
A: The value was 14.5%.

Q: With `Cc1cc(=O)c(-c2ccc(Oc3ccc(F)cc3)cc2)c(C)[nH]1` [TCMDC-137535] as the compound, how does the “% Inhibition” value read?
A: Its value is 37.78%.

Q: How did the “% Inhibition” value turn out when `O=C(Nc1ccc(Cl)cc1)Nc1cccc(-c2cccc(-c3nc4ccc(F)cc4[nH]3)c2)c1` [TCMDC-133185] was run?
A: Its value is -67.78%.

Q: With `CN1CCN(CC(=O)Nc2cccc(-c3cccc(-c4nc5ccc(F)cc5[nH]4)c3)c2)CC1` [TCMDC-136974] as the compound, how does the “% Inhibition” value read?
A: Its value is 72.37%.

Q: Which “% Inhibition” value does the source give for `c1ccc(CCNc2ccnc(Nc3ccc4n[nH]nc4c3)n2)cc1` [TCMDC-136881] here?
A: Its value is 0.773%.

Q: Which “% Inhibition” value does the source give for `O=C(NC1CCC(CCN2Cc3ccc(Br)cc3C2)CC1)c1cccc(-c2cccnc2)c1` (stereo not drawn) [TCMDC-139603] here?
A: The value was 36.86%.

Q: `Cc1[nH]c2c(c(=O)c1Cl)-c1ccc(Oc3cccc(C(F)(F)F)c3)cc1C2=O` [TCMDC-136022] was tested. Which “% Inhibition” value did it give?
A: The value was 56.81%.

Q: `CS(=O)(=O)CCNCc1ccc(-c2cc3c(Nc4ccc(OCc5cccc(F)c5)c(Cl)c4)ncnc3s2)[nH]1` [TCMDC-135511] was tested. Which “% Inhibition” value did it give?
A: The value was -19.72%.

Q: How did the “% Inhibition” value turn out when `Cc1nc(-c2nc(NCc3ccccn3)ncc2-c2ccsc2)sc1C` [TCMDC-125360] was run?
A: The value was 31.08%.

Q: Which “% Inhibition” value does the source give for `c1ccc2[nH]c(-c3ccc(-c4ccc(CN5CCC(N6CCCCC6)CC5)cc4)s3)nc2c1` [TCMDC-136787] here?
A: Its value is 26.44%.

Q: How did the “% Inhibition” value turn out when `CC1CCCC(NCc2c(O)ccc3ccccc23)C1` (centres unmarked) [TCMDC-137601] was run?
A: The value was 28.2%.

Q: `C=CCn1c(Sc2ccc(C#N)c([N+](=O)[O-])c2)nnc1-c1ccc(Cl)cc1` [TCMDC-135600] was tested. Which “% Inhibition” value did it give?
A: The value was 77.78%.

Q: For `CCCCN1CCN(c2cc(NS(=O)(=O)c3cccc(C(=O)Nc4ccc(C(F)(F)F)cc4)c3)ccc2OC)CC1` [TCMDC-141779], which “% Inhibition” value is on record?
A: Its value is -16.75%.

Q: Which “% Inhibition” value does the source give for `O=C(/C=C/c1ccc(C(F)(F)F)cc1)NCCCCCN1CCN(C(=O)Nc2ccc(F)c(Cl)c2)CC1` [TCMDC-136096] here?
A: The value was 8.329%.

Q: With `Cc1ncc([N+](=O)[O-])n1CCOC(=O)NC(Nc1ccc(Br)cc1)C(Cl)(Cl)Cl` (centres unmarked) [TCMDC-124219] as the compound, how does the “% Inhibition” value read?
A: The value was 76.02%.

Q: How did the “% Inhibition” value turn out when `COc1ccc(-c2cccc(NC(=O)c3ccc(C#N)cc3)c2)cc1CN1CCCC1` [TCMDC-132611] was run?
A: Its value is 11.39%.

Q: How did the “% Inhibition” value turn out when `Cn1cnc2c(Nc3ccncc3)nc(-c3ccc4c(c3)OCO4)nc21` [TCMDC-141274] was run?
A: Its value is 36.93%.

Q: With `Cc1ccc(N2C(N)=NC(N)=NC2(C)C)cc1Cl` [TCMDC-137708] as the compound, how does the “% Inhibition” value read?
A: The value was -11.46%.

Q: With `COc1ccc(C(=O)C2CC2CN2CC=C(c3c[nH]c4ccc(OC)nc34)CC2)cc1` (stereo not drawn) [TCMDC-136873] as the compound, how does the “% Inhibition” value read?
A: Its value is 84.74%.

Q: How did the “% Inhibition” value turn out when `CN1CCN(CC(=O)Nc2cccc(-c3ccc(-c4nc5cc(C(F)(F)F)ccc5[nH]4)s3)c2)CC1` [TCMDC-136977] was run?
A: Its value is -5.014%.

Q: With `CCOC(=O)NCC(=O)Nc1cccc(-c2cccc(-c3nc4c(C)cccc4[nH]3)c2)c1` [TCMDC-137048] as the compound, how does the “% Inhibition” value read?
A: The value was -2.875%.

Q: `CCc1ccc(-n2c(=O)c3cccnc3n2CC(=O)NC2CCCC2)cc1` [TCMDC-125158] was tested. Which “% Inhibition” value did it give?
A: The value was -2.653%.

Q: Which “% Inhibition” value does the source give for `CN1CCN(CCCN(Cc2ccc(-c3ccc(CNCc4ccc5c(c4)OCO5)cc3)cc2)C(=O)CCC2CCCC2)CC1` [TCMDC-140561] here?
A: The value was 102.2%.

Q: How did the “% Inhibition” value turn out when `N#Cc1ccnc(-c2ccc(CNC3CCN(CC4Cn5c(=O)ccc6ccc(F)c4c65)CC3)cc2)c1` (stereo not drawn) [TCMDC-134408] was run?
A: The value was -28.26%.

Q: With `Cc1ccc2ccccc2c1CCCON1C(N)=NC(N)=NC1(C)C` [TCMDC-131758] as the compound, how does the “% Inhibition” value read?
A: Its value is 22.75%.

Q: Which “% Inhibition” value does the source give for `CN1CCC(N(Cc2ccc(-c3ccc(Cl)cc3)cc2)C(=O)Cn2c(CCc3cccc(F)c3F)cc(=O)c3ccccc32)CC1` [TCMDC-141357] here?
A: The value was 111.3%.

Q: For `COc1ccc(S(=O)(=O)NCCC2CCN(CCCCCNC(=O)C=Cc3ccc(Cl)c(Cl)c3)CC2)cc1` [TCMDC-139584], which “% Inhibition” value is on record?
A: Its value is 28.62%.

Q: How did the “% Inhibition” value turn out when `NC1CCN(Cc2ccc(-c3ccc(-c4nc5ccccc5[nH]4)s3)cc2)C1` (stereo not drawn) [TCMDC-133847] was run?
A: The value was 76.03%.

Q: How did the “% Inhibition” value turn out when `CS(=O)(=O)c1ccc(CCNCc2ccc(-c3cccc(-c4nc5ccccc5[nH]4)c3)cc2)cc1.O=C(O)C(F)(F)F` [TCMDC-132558] was run?
A: The value was 87.75%.

Q: With `CN1CCCN(Cc2cccc(-c3ccc(NC(=O)c4ccc(Cl)cc4)cc3)c2)CC1` [TCMDC-132667] as the compound, how does the “% Inhibition” value read?
A: The value was 81.69%.

Q: For `CN(Cc1cnc2nc(N)nc(N)c2n1)c1ccc(C(=O)N[C@H](CCC(=O)OC(C)(C)C)C(=O)N[C@@H](CCC(=O)OC(C)(C)C)C(=O)OC(C)(C)C)cc1` [TCMDC-137262], which “% Inhibition” value is on record?
A: Its value is -6.983%.

Q: `CC(=O)Nc1ccc(OCCCCN(Cc2ccccc2C(F)(F)F)c2ccc(C#N)c(C(F)(F)F)c2)c(Cl)c1` [TCMDC-132787] was tested. Which “% Inhibition” value did it give?
A: The value was 69.01%.

Q: How did the “% Inhibition” value turn out when `Cc1nc(-c2nc(NCc3ccc4c(c3)OCO4)ncc2-c2ccsc2)sc1C` [TCMDC-125358] was run?
A: The value was 15.74%.

Q: Which “% Inhibition” value does the source give for `CN1CCCC(CN2CCN(Cc3ccc(-c4ccc(-c5nc6ccccc6[nH]5)s4)cc3)CC2)C1` (centres unmarked) [TCMDC-133889] here?
A: Its value is 85.26%.

Q: Which “% Inhibition” value does the source give for `O=C(Nc1ccc2nc(-c3ccccc3)[nH]c2c1)c1cc(-c2ccc3c(c2)OCCO3)n[nH]1` [TCMDC-134398] here?
A: Its value is 9.818%.

Q: With `Cc1cc(N)c2cc(NC(=O)c3cc4ccccc4s3)ccc2n1` [TCMDC-139336] as the compound, how does the “% Inhibition” value read?
A: The value was 120.6%.

Q: For `CCC1N=C(N)N=C(N)N1OCc1ccc(Cl)c(Cl)c1` (centres unmarked) [TCMDC-131593], which “% Inhibition” value is on record?
A: The value was 19.76%.

Q: How did the “% Inhibition” value turn out when `CC(C)COc1ccc(Cl)cc1Nc1nc(-c2nc3ccccc3[nH]2)cs1` [TCMDC-137041] was run?
A: Its value is 2.246%.

Q: Which “% Inhibition” value does the source give for `CN(C)c1ccc(-c2csc(C(=O)NC3CCCCN(CCC(C)(C)C)C3)c2)cc1` (centres unmarked) [TCMDC-134487] here?
A: Its value is -62.75%.

Q: How did the “% Inhibition” value turn out when `CCOc1cc(CC)ccc1C1CCN(CCN2CCC(NC(=O)c3ccc(-c4ccc(C(C)=O)cc4)cc3)CC2)CC1` [TCMDC-138882] was run?
A: Its value is -11.21%.

Q: For `CC(C)(C)c1cc(NC(=O)c2ccc(Cl)c([N+](=O)[O-])c2)cc(C(C)(C)C)c1` [TCMDC-125604], which “% Inhibition” value is on record?
A: Its value is 2.881%.
